# Source: PubChem BioAssay (several laboratories)
# Most compounds without a hit are left out; they make up all but 2.8% or so of the library.
# HIF-2a inh: HIF-2a inhibition | 786-0 RCC cells HIF-2a reporter, luciferase luminescence, overnight | inhibition, % at 18.8 µM | 360,000 tested, 0.72% active | AID 624352;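 active = inhibition of the luminescence signal of 40% or more relative to plate controls, in a single-dose primary screen at 18.75 µM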
# MITF TRPM1 inh: inhibitors of MITF-driven TRPM1 promoter in melanoma cells | SK-MEL-5 TRPM1 promoter luciferase, 24 h | inhibition, % at 12.5 µM | 330,000 tested, 0.83% active | AID 488899;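 active = mean inhibition across replicates of 60% or more, whatever share of single replicates reaches that level; inconclusive = some that reach 60%, reason not given; inactive = mean inhibition across replicates below 60%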
# Shn3 inh set2: inhibitors of Schnurri-3 3'UTR reporter in osteoblasts; AID 588674; 360,000 tested, 0.52% active; Clone20 osteoblast Shn3 3'UTR firefly luciferase, 24 h; inhibition, % at 12.5 µM;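 active = mean inhibition of at least 75% with every replicate also reaching 75%; inconclusive = mean inhibition at least 75% but some replicate below; inactive = mean inhibition below 75%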;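 note: 0% = median of neutral control wells and 100% = pilot-screen positive control compound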
# Peg3 promoter: Peg3 promoter activity inhibition | HeLa PEG-Prom luciferase reporter, luminescence, overnight | inhibition, % at 20 µM | 360,000 tested, 1.7% active | AID 588405;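 active = inhibition of at least 50% at 20 µM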
# KKLEB cytotox: CF airway cell cytotoxicity counter-screen; KKLEB CF airway cells viability, ATPlite luminescence, overnight; stronger effect = lower value; cells stimulated with P. aeruginosa culture filtrate; activity change (cytotoxicity), % at 5 µM; 360,000 tested, 0.36% active; AID 602141;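 active = corrected activity change at or below -50% at 5 µM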
# CF NFkB block: inhibitors of cystic fibrosis induced NF-kB; inhibition, % at 5 µM; KKLEB NF-kB-GFP reporter, PAF-induced, GFP fluorescence overnight; AID 588850; 360,000 tested, 0.86% active;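 active = at least 50% inhibition at 5 µM, scaled per plate between neutral and stimulator controls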;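 note: PAF is a Pseudomonas aeruginosa culture filtrate used as stimulus; plate controls were PAF-stimulated DMSO wells for no effect and unstimulated DMSO wells for full effect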
# An asterisk follows results filed as active; ? = inconclusive; / = not tested or not shown.
SMILES,HIF-2a inh,MITF TRPM1 inh,Shn3 inh set2,Peg3 promoter,KKLEB cytotox,CF NFkB block
CNC(=O)C1CC(=O)N(CCc2ccc(OC)c(OC)c2)C(=Nc2ccc(F)cc2)S1 (configuration not stated),14,-6,7,18,4,-2
COc1ccc(S(=O)(=O)N2CCN(c3cc(-c4ccccc4)nc4ncnn34)CC2)cc1,2,20,87*,32,6,-2
O=C(C=C(O)c1ccc(Cl)cc1)C(=O)NNC(=O)C(O)(c1ccccc1)c1ccccc1,8,7,98*,2,5,-10
Cc1ccc(NCc2ccc(O)c3ncccc23)cc1,10,9,14,12,-1,6
COc1ccc(OC)c(S(=O)(=O)Nc2cccc3c(O)cccc23)c1,15,/,-11,25,3,-6
Cc1cccc(Oc2nc3ccccn3c(=O)c2/C=C(\C#N)C(=O)NC2CCS(=O)(=O)C2)c1 (configuration not stated),9,8,6,11,-5,16
Cc1ccc(-c2nn3c(C)nnc3s2)cc1NC(=O)c1ccc(-c2ccc(Cl)cc2Cl)o1,-1,100*,58,103*,-32,16
CCOC(=O)COc1ccc(S(=O)(=O)N2CCN(C(=O)OCC)CC2)cc1,17,8,3,9,-6,2
CN1CCN(C2Cc3ccc(F)cc3Sc3cc(F)c(Cl)cc32)CC1 (configuration not stated),0,3,/,107*,-24,16
Cc1ccc(NCC(=O)N/N=C\c2ccc([N+](=O)[O-])o2)cc1,-9,68*,4,2,4,-19
Cc1ccc(-c2cn3cccnc3n2)cc1NC(=O)c1c(-c2ccccc2Cl)noc1C,7,13,0,28,-6,8
CCn1cc(C(=O)NCc2ccc3c(c2)OCO3)c(=O)c2cc(F)c(N3CCN(C(=O)c4ccco4)CC3)cc21,23,16,51,51*,7,-20
CCc1ccc(/C=C/C(=O)c2ccc(S(=O)(=O)N(C)C)cc2)cc1,13,4,26,54*,-12,15
O=C(O)CC1NC(=S)N(Cc2ccccc2)C1=O (configuration not stated),3,/,-2,52*,-4,27
Nc1ccc(Oc2cccc(Oc3ccc(N)cc3)c2)cc1,90*,81*,45,30,9,-12
Cc1cc(C)cc(OCCNC(=O)CCc2ccccc2)c1,11,7,4,12,-4,6
O=C(CNC(=O)c1ccccc1)NCCCSc1ccccc1,-2,-10,8,4,0,13
Cc1cc(Cl)c2oc(C(=O)N3CCN(c4ccncc4)CC3)c(C)c2c1,22,-3,66,92*,-12,18
COc1cc2c3c(cccc3c1)C(=O)N(CCN1CCCC1)C2=O,-8,/,-11,102*,8,-219
CC(C)C1Cc2[nH]c(=S)[nH]c(=O)c2C(c2ccc(Cl)cc2)O1 (configuration not stated),8,/,7,4,-1,12
Cc1ccc(CNC(=O)CSc2nnc(CNC(=O)c3ccccc3)o2)cc1,4,-7,1,5,0,4
Cc1noc(C)c1C(=O)OCC(=O)Nc1ncc(Cl)c(C)c1Cl,6,-10,15,0,-15,-13
Cc1nc2ccc(C(=O)N(C)Cc3ccccc3)cn2c1N(C)C(=O)CCc1ccccc1,-5,/,-5,4,-6,8
Cc1cc(C)c2c(=O)n3c(nc2c1)C(Cc1ccccc1)NC(=O)c1cc2ccccc2cc1-3 (configuration not stated),-5,/,22,-2,-63*,74*
C=C1CCC2C(C)(C(=O)O)CCCC2(C)C1CCC(CO)CCO (configuration not stated),-1,/,3,107*,16,-8
SMILES,HIF-2a inh,MITF TRPM1 inh,Shn3 inh set2,Peg3 promoter,KKLEB cytotox,CF NFkB block
CC(=O)Nc1cccc(C(=O)/C=C/c2ccc(F)cc2)c1,-27,-7,-2,107*,-4,27
CCOc1cccc(C(=O)Nc2cccc(-c3nnc(-c4ccccc4)o3)c2)c1,-74,-26,14,76*,-3,-1
O=C(Nc1cccc(NC(=O)c2cccs2)c1)c1ccc([N+](=O)[O-])o1,25,98*,63,55*,1,-19
CN1CCN(C(c2ccccn2)c2cc(Cl)c3cccnc3c2O)CC1 (configuration not stated),20,21,23,16,-32,22
O=c1[nH]c(/C(Cl)=C/c2cc(Cl)ccc2O)nc2cc(Cl)ccc12,-93,-5,-56,21,-53*,17
NS(=O)(=O)c1ccc(N/N=C/c2cn(-c3ccccc3)nc2-c2ccccc2)c([N+](=O)[O-])c1,12,77*,/,38,-3,1
O=C1C(Cl)=C(NCCCN2CCOCC2)C(=O)c2ccccc21,49*,98*,-5,-49,-2,38
O=C(OCn1ncc(Br)c(Br)c1=O)c1ccc(F)cc1,93*,85*,98*,109*,-104*,93*
COc1ccccc1CCNC(=O)CCn1nc(C)c2c(C)n(-c3ccccc3)nc2c1=O,5,4,-4,20,3,-7
Cn1c(=O)n(C)c2cc([N+](=O)[O-])c(N3CCN(S(=O)(=O)c4ccc(C(C)(C)C)cc4)CC3)cc21,-9,-3,85*,-6,12,-6
Cc1cc(Nc2nc3ccccc3nc2Cl)n(-c2ccc([N+](=O)[O-])cc2)n1,27,11,2,53*,-19,41
CCCCCc1cc(=O)oc2c(C(CCN3CCCC(C)C3)c3ccc4c(c3)OCO4)c(OC)cc(OC)c12 (configuration not stated),15,10,-28,98*,-1,21
CC1Cc2ccccc2N1S(=O)(=O)c1cccc(C(=O)N2CCCCC2)c1 (configuration not stated),8,16,10,5,-10,-4
CCOc1ccccc1CNC(=O)Cn1nc(C)c2c(C)n(-c3ccc(C)cc3)nc2c1=O,8,49,28,22,0,-1
O=C(NCc1ccc(Cl)cc1)c1ccc(CNc2c(N3CCCC3)c(=O)c2=O)cc1,51*,1,12,3,4,2
CCOc1ccc(-n2c(C)nc3cc(C(=O)NCC4CCCO4)ccc32)cc1 (configuration not stated),8,-7,-2,21,4,3
CN(C)CCCN(C(=O)c1ccc(C(=O)c2ccccc2)cc1)c1nc2ccc(F)cc2s1,-21,-9,-16,33,-8,25
Cc1cccc(NC(c2ccc(C)s2)c2ccc3ccc(C)nc3c2O)n1 (configuration not stated),66*,15,59,45,-23,41
COc1cc(NC(=O)C2=C(N3CCOCC3)/C(=C\c3ccc(Cl)cc3Cl)CC2)cc(OC)c1OC,19,6,22,24,-65*,50
Cc1cccc(NC(=O)CCNC(=O)c2ccc(Br)cc2)c1,-179,-55,-32,-175,0,-4
